First the molecules themselves.
T1: UNK ZnF1-3 (human, UniProt Q9C0B0 31-174)
T1 sequence: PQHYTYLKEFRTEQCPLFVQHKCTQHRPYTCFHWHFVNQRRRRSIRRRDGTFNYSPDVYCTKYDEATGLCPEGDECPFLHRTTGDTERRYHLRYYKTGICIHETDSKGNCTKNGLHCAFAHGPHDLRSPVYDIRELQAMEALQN

B1: chr12:73045124:73045125:+_ENSMUSG00000034574_ENSMUST00000085299|mus_mus|FALSE|FALSE (ssRNA)
RNA: GGGAGUUCUACAGUCCGACGAUCGCCUUGAGAGUUGUUCAUUAGUGCCUUUAUACAGCCAAUGAGGGAGGUGUGUAUCCGAGACUCAGAGGUCUCAUAGUCCAUGGUCUUCAGAAAGUUGAGAAUACAUGACAGGCCAUCCAACAACAGAGGAUUGAGCAUCA
B2: chr16:57473197:57473198:-_ENSG00000005194_ENST00000569370|hu_hu|motif|central (ssRNA)
RNA: GGGAGUUCUACAGUCCGACGAUCGAUCCGGGCGAUUUCAGCCAAAAUCUCAGCACUGUGCAGAGUGGUGCUUCCUGGGACGGAACCUGACAAAAUAAUGUCAAAGCUGGAUUCUUUGUGGGCAGAUUGCAACAGCUGCUUGAUCAACAGAGGAUUGAGCAUCA
B3: chrX:114877694:114877695:+_ENSG00000102024_ENST00000355899|hu_hu|FALSE|FALSE (ssRNA)
RNA: GGGAGUUCUACAGUCCGACGAUCGUUGAGUUUGGGGUUUCCACUGACAACAUCAGCAGGGGUAACAAACUGUCUGCAACCUAAUUUAUCUGCUUGUUGAAGCAUACUCUCAGCUCUCUUCAAAUCAUCUGUUUCAUUGAAACCCAACAGAGGAUUGAGCAUCA
B4: 31603315_31603435_826_3pUTR_ENSMUSG00000024261_ENSMUST00000025110|mouse|control|control (ssRNA)
RNA: GGGAGUUCUACAGUCCGACGAUCUUCCUGAGCACUCUGGUCUUCACUCUGUGCUUCUUCUCUGGUAAGAUUGUCAUUUUGAUGUACGGGUCAGAGGUCAUGGAUUGCUCGUCCAUGGCUGGUAAGCCCUGGGCUUCCUUGAUGCAACAGAGGAUUGAGCAUCA
B5: 171883182_171886102_1035_3pUTR_ENSMUSG00000026675_ENSMUST00000027989|mouse|control|control (ssRNA)
RNA: GGGAGUUCUACAGUCCGACGAUCUUCUGAACGGUGGUCCUGACACGCUUUUCCAGCUCCAGUAAGACCUCAUAGAAUUUUUCAGCAGUGUCUUCAUCUAUGUCCAUCUUUUGGCCCGUGACGUAAUUAGUCCCAAAUCCCGAGCAACAGAGGAUUGAGCAUCA
B6: 82050892_82051012_2182_ncRNA_ENSMUSG00000021134_ENSMUST00000153056|mouse|control|control (ssRNA)
RNA: GGGAGUUCUACAGUCCGACGAUCUUGUUUUGUUUUUUAAAAAAAGGCCCCCAGGGCAAGUUAUUUACAGUUUAAUUGCCACUGUCAACUGAUCUGGACCUGGACCGGGAUCGGGACCUCUGGCGAUCCACAGAUGCUGGAGAUCAACAGAGGAUUGAGCAUCA
B7: chr16:94651144:94651145:+_ENSMUSG00000040785_ENSMUST00000117648|mus_hu|mus_mus_mus_hu_True|58_98 (ssRNA)
RNA: GGGAGUUCUACAGUCCGACGAUCAUUUUCUUGAAUCAAGUGACCGAUAACAUAGUCCACUGCUUCAUUUAGAAAAUUUUUGCUAGAAAAACAGGUUGUAUAGUCUUCUGUGCUCAAAACUUUCCAAGAAAGCAAUUCUUUGAGCAACAGAGGAUUGAGCAUCA
B8: chr2:115689334:115689335:-_ENSMUSG00000027210_ENSMUST00000074285|mus_hu|FALSE|FALSE (ssRNA)
RNA: GGGAGUUCUACAGUCCGACGAUCCUCUUUGAAGAAGAGUCCCCCAAAAAUAAUAAUAAGAAUUGGCUUAUGAAGCACGAACUAUAAAGAUCUGUUUGAAACUAAAGGACACAUUUAUGGAGGAACAAAGGCCGGGCAUGAAAACAACAGAGGAUUGAGCAUCA
B9: chr18:35731629:35731630:+_ENSMUSG00000037236_ENSMUST00000166793|mus_mus|FALSE|FALSE (ssRNA)
RNA: GGGAGUUCUACAGUCCGACGAUCUUAUAGAUCAAAAAAAAAAAAAAAAGUUUUAAAAGAUGGCCAAAAAGAAAGCUCAAGCUAGAAAGCUAGGUUAACUUUGCUUCAAAAAUGGUAACGCCAAGAAAAAGGAUCAAUAAGGACCAACAGAGGAUUGAGCAUCA
B10: chr1:23636438:23636439:-_ENSG00000125944_ENST00000302271|hu_mus|FALSE|FALSE (ssRNA)
RNA: GGGAGUUCUACAGUCCGACGAUCUUUUGUAGGGCAGAUUUCAAAAAGGUGUGGUUAUAACAAUUUAAAAACACAGUUAACCUGCUUCUAGGAAUGCAAAACAUACAGUCAUAGGUUAUCUUCAAUACAAGGAAACUUAAGUCUCAACAGAGGAUUGAGCAUCA
B11: chr13:59234359:59234360:+_ENSMUSG00000055254_ENSMUST00000079828|mus_mus|FALSE|FALSE (ssRNA)
RNA: GGGAGUUCUACAGUCCGACGAUCUAUGUAAAAAAUUGUUUUUGCUUUAUGUUGGUGAUGAAUGGACCAAAAGUUGAUAGAUAGAUAGAUAAAUAAAUAAAUAAAUAAAUAAAUACACAAAUAAAUAACGCCGAAGGGAAAGAACAACAGAGGAUUGAGCAUCA
B12: 151522442_151522562_447_CDS_ENSMUSG00000034021_ENSMUST00000016569|mouse|control|control (ssRNA)
RNA: GGGAGUUCUACAGUCCGACGAUCAUAAAUCCUGAAAAUAUCAGCAAGGCAGCAAGCCACCAGUAAACGAACAUCUUUAUCAGGAUGCUUGAGGAAGAAGUCAGAAGCAAGAUGUAAAGCUAGGUUUAGAUAAAGUUCCUUUUCCAACAGAGGAUUGAGCAUCA
B13: chr14:54894545:54894546:-_ENSG00000100528_ENST00000216416|hu_hu|FALSE|FALSE (ssRNA)
RNA: GGGAGUUCUACAGUCCGACGAUCCAUUUGGUGGCUUUUUGCAUGCACUUAACUGGACCAAUUCUUCUGUGUGUUGUUCUAAGAGCUCACCAAAACAUAGAUCAUGCCAUAUAGGUAGUAAAAAAAUGCUAGAAGAUAAAAAGCCAACAGAGGAUUGAGCAUCA
B14: chr18:35731629:35731630:+_ENSMUSG00000037236_ENSMUST00000166793|mus_mus|motif|central (ssRNA)
RNA: B9 RNA with U82G, A83G
B15: chr13:100200628:100200629:-_ENSMUSG00000052727_ENSMUST00000064762|perfect_dup|FALSE|FALSE (ssRNA)
RNA: GGGAGUUCUACAGUCCGACGAUCGUCACCAGGUGUCUUCCCUCCACUGUCCUUCUCCAGGCCAGGUGUGGACAAAUCUCUAUUCAAGGCUAGAUGGUGUUGCAUUGUAUCGAAUAACACUGAGGCACGGAAGCCAUAGGGCUCCAACAGAGGAUUGAGCAUCA
B16: chr14:78183846:78183847:+_ENSG00000119705_ENST00000557342|hu_hu|hu_hu_hu_mus_False|78_88 (ssRNA)
RNA: GGGAGUUCUACAGUCCGACGAUCUCUCAGAAAUCUUUCUUCAUCAGCAUCAUCAGAUGUUUGCGGAGCCUUUGCUCUUUGAGCUUGAACGUGGAUCUAUGGGAGGGAAAGCACUGUCAGAAAAGGUAAUUUUUUUUUUAAAGACAACAGAGGAUUGAGCAUCA
B17: chr18:35731629:35731630:+_ENSMUSG00000037236_ENSMUST00000166793|mus_hu|FALSE|FALSE (ssRNA)
RNA: GGGAGUUCUACAGUCCGACGAUCUAUUUUAUAGAUUAAAAAAAAAAAUUUUUUUAAAGACGGCCAAAAAGAAAGCUCAAACUAGAAAGCUAGGUUAACUUUGCUUCAAAAAUGGUAACGCCAAGAAAAAGGAUCAAUAAGGACCAACAGAGGAUUGAGCAUCA
B18: chr1:66485654:66485655:+_ENSMUSG00000015222_ENSMUST00000024639|mus_hu|FALSE|FALSE (ssRNA)
RNA: GGGAGUUCUACAGUCCGACGAUCUUUUUAAAUAGAAAAUUGUAACAAUUACUACAGUUUGGGGAUGAGAUUAUUUAUUUUAUGGUUUAUAAAGAAUGAAUAUAACAACUGCUCAGAGCCCACUCCUGCCAAGAGCUCAUGCCUCAACAGAGGAUUGAGCAUCA
B19: chr7:127875444:127875445:+_ENSMUSG00000046096_ENSMUST00000060175|mus_hu|FALSE|FALSE (ssRNA)
RNA: GGGAGUUCUACAGUCCGACGAUCAAAGGCAUAUAACAUAUAAAGAAAAUAUUGUAUUGCUCAGGUUUUGGUAAAGAUGUAUUAAUAAUGCUUACAGAUAAAAAUAAUGAAAUUAGUGUUGUAAAUAGCCAAAAUAGCCAGAUACAACAGAGGAUUGAGCAUCA
B20: chr18:35731629:35731630:+_ENSMUSG00000037236_ENSMUST00000166793|mus_hu|motif|central (ssRNA)
RNA: B17 RNA with U82G, A83G
B21: chr18:51681570:51681571:-_ENSG00000134046_ENST00000256429|hu_hu|FALSE|FALSE (ssRNA)
RNA: GGGAGUUCUACAGUCCGACGAUCGAUAUAUACAUCAAAAAUACAUCUAAAAAGGCAUUGGUUAGUGCUAUUAAAAAGCUCUAUGUGCUCGGGUACAUUUUUUUUCUUACAGGCAAAAGCCAGUGGAAACAUUUUUGUUCAAUUCAACAGAGGAUUGAGCAUCA
B22: chr9:74904954:74904955:+_ENSMUSG00000007656_ENSMUST00000169492|mus_hu|FALSE|FALSE (ssRNA)
RNA: GGGAGUUCUACAGUCCGACGAUCCCAAAAGGUAAAUACAGAAGAAAUCAAUACAAUAGAGAUUAUAUUAAAUAAGAGUAACAUACAAAGCUAUAAUUAAGAUGAAGUAAUGAAAGCCAAAACAUUAAAAUUUUAAAACUUGCUCAACAGAGGAUUGAGCAUCA

For 22 molecules, binding signal results are on record in PMC12136788.

Numbering of substitutions follows the chain as printed. Over roughly 24,000 sequences, “enrichment r” has its median near 0.99; the highest 2% begin near 3.7. For the sample, the highest values were picked, then their nearest neighbours and some sequences at random.

The test concerns the target T1, UNK ZnF1-3. The test is described as follows: nsRBNS (natural sequence RNA bind-n-seq); RBNS binding buffer (assumed for nsRBNS): 25 mM Tris pH 7.5, 150 mM KCl, 3 mM MgCl2, 0.01% Triton X-100, 500 ug/ml BSA, 20 U/ml SUPERase-In, 4 C; UNK is unkempt and MSI1 is Musashi-1; names of the RNAs are library labels; protein concentration not given here; high values mean tight binding.
Take B1: the binding signal came out at 0.851 enrichment R.
As to B2, the binding signal is 1.32 enrichment R.
As for B3, the figure is 0.755 enrichment R.
The result for B4 reads 0.411 enrichment R; that for B5, 0.753 enrichment R.
As for B6, the figure is 1.31 enrichment R.
As to B7, the binding signal turned out to be 0.331 enrichment R.
As for B8, the figure is 2.27 enrichment R.
As for B9, the figure is 7.98 enrichment R; as for B10, 1.23 enrichment R; as for B11, 5.23 enrichment R.
As for B12, the figure is 1.36 enrichment R.
Turning to B13, the binding signal is 1.24 enrichment R.
The result for B14 reads 8.04 enrichment R; that for B15, 1.14 enrichment R.
B16: the binding signal amounted to 1.96 enrichment R.
As to B17, the binding signal is 4.65 enrichment R.
As for B18, the figure is 3.6 enrichment R; as for B19, 5.6 enrichment R.
Take B20: the binding signal is 5.52 enrichment R.
As for B21, the figure is 0.982 enrichment R; as for B22, 3.69 enrichment R.
